# Reference: PubChem BioAssay (NCATS)
# Results filed as inconclusive are left out. Where a call stands in place of a potency, no number is given. Active and inactive are the calls of the source. The call rests on the fitted dose curve; in most records, active means well fitted cell-killing curve with a large enough effect; inconclusive means small, poorly fitted or top-dose-only effect, or effect the other way; inactive means no such curve, though single readings can be large or run the other way. Numbered stars: 1 amine (or outer) side, 2 acyl side, 3 side chain; on linkers, the order of the positions; unused ones are H or OH. Bridge positions count the residues as written; N and C are the ends. Square brackets hold non-standard residues; d marks the D form. Peptide text beside a SMILES is read from it. I, II: the chains in the order shown. Actinocin(9to1) = Cc1c2oc3c(C)ccc(C(=O)[*:1])c3nc-2c(C(=O)[*:2])c(N)c1=O; NMeV = CN[C@H](C(=O)O)C(C)C; Sar = CNCC(=O)O
# Assay: qHTS of pediatric cancer cell lines to identify multiple opportunities for drug repurposing: Confirmatory screen for NB1643 cells (AID 1347109); further: nearly all actives have a fitted effect of over 45% in size
# Settings: NB1643 neuroblastoma cell viability; series mostly up to 45.9 µM
# Description: Drug repurposing or repositioning has been offered as a strategy for drug development in oncology programs. This approach has special potential for childhood cancers and other rare or orphan diseases, where the expected return on new drug development has been a disincentive to pharmaceuticals.
# In this project we exploit the poly-pharmacology of drugs to discover new indications via phenotypic screening of a panel of 19 well-characterized cell lines derived from solid tumors seen in children and adolescents. The goal is to identify approved drugs with previously unrecognized anticancer properties that has the potential to reveal new mechanisms and biological processes involved in carcinogenesis or drug resistance. We employed a titration-based paradigm (quantitative high-throughput screening or qHTS), where all compounds were tested at multiple concentrations for their effect on cell viability. Concentration-response curves (CRCs) were derived directly from the primary screen, and both potency and efficacy values were used to identify compounds with robust bioactivity profiles. We screened the NIH Chemical Genomics Center (NCGC) Pharmaceutical Collection (NPC) and Mechanism Interrogation Plate (MIPE) small molecule collections of approved and investigational compounds against these cell lines; and measured metabolically active cells after 48 hours of compound treatment as a proxy for cell viability.
# Assay Submitter: Nathalia J. Martinez, National Center for Advancing Translational Sciences, National Institutes of Health, Rockville, MD, USA; email: natalia.martinez@nih.gov
# [1] Shen, M et al. Quantitative high-throughput phenotypic screening of pediatric cancer cell lines identifies multiple opportunities for drug repurposing. Oncotarget 2017 Dec 19;9(4):4758-4772. PMID 29435139.
# The cells were obtained from University of North Carolina (UNC), Pediatric Preclinical Testing Program (PPT), and Coriell Institute (CI).
# qHTS cell viability assay:
# Cells were assayed in growth media at a density of 500-1,000 cells/well. Five microliters of cells were dispensed into 1,536-well, white, solid-bottom, TC-treated plates (Greiner Bio One) using a multidrop dispenser and incubated at 37 degrees C, 5% CO2, under a humidified atmosphere for 5 hours. Twenty-three nanoliters of compounds and controls (neutral control DMSO or positive control bortezomib at final concentration of 2.3 µM) were subsequently transferred by Kalypsys pintool. For primary screens, the MIPE collection was tested at 11-point dilutions (final concentrations range from 0.78 nM to 46 µM) and the NPC collection at 8-point dilutions (final concentrations range from 0.59 nM to 46 µM). Compounds tested in follow-up screens were assayed at 11-point dilutions. Cells were incubated for 48 hours, followed by addition of 3 µL of CellTiter-Glo (Promega). After a 15 min incubation at room temperature, samples were analyzed for luminescence intensity using a ViewLux High-throughput CCD imager equipped with clear filters.
# Potency means the concentration at half of the fitted maximal effect.
row,SMILES,Potency
1,CCCCCCC[N+](CC)(CC)CCCCc1ccc(Cl)cc1,14.7 µM (active)
2,C[C@]12CCC(=O)C=C1CC[C@H]1[C@@H]3CC[C@](O)(C(=O)CO)[C@@]3(C)C[C@H](O)[C@@]12F,inactive
3,CN(C)C(=S)SC(=S)N(C)C,9.27 µM (active)
4,CC(=O)OCC(=O)[C@@]1(OC(C)=O)[C@@H](C)C[C@H]2[C@@H]3C[C@H](F)C4=CC(=O)C=C[C@]4(C)[C@@]3(F)[C@@H](O)C[C@@]21C,inactive
5,COc1cc(C=C2CCC/C(=C\c3ccc(O)c(OC)c3)C2=O)ccc1O,18.5 µM (active)
6,CCCCC(=O)O[C@]1(C(=O)CO)CC[C@H]2[C@@H]3CCC4=CC(=O)CC[C@]4(C)[C@H]3[C@@H](O)C[C@@]21C,inactive
7,C[C@]12C=CC(=O)C=C1[C@@H](F)C[C@@H]1[C@@H]2[C@@H](O)C[C@@]2(C)[C@H]1CC[C@]2(O)C(=O)CO,inactive
8,CC(=O)OCC(=O)[C@@]12OC(C)(C)O[C@@H]1C[C@H]1[C@@H]3C[C@H](F)C4=CC(=O)C=C[C@]4(C)[C@@]3(F)[C@@H](O)C[C@@]12C,inactive
9,CC(=O)Oc1ccc(C(c2ccc(OC(C)=O)cc2)c2ccccn2)cc1,inactive
10,CCCC(=O)O[C@]1(C(=O)CO)CC[C@H]2[C@@H]3CCC4=CC(=O)CC[C@]4(C)[C@H]3[C@@H](O)C[C@@]21C,inactive
11,NC(=O)CC[C@@H]1NC(=O)[C@H](Cc2ccccc2)NC(=O)[C@H](Cc2ccc(O)cc2)NC(=O)CCSSC[C@@H](C(=O)N2CCC[C@H]2C(=O)N[C@@H](CCCN=C(N)N)C(=O)NCC(N)=O)NC(=O)[C@H](CC(N)=O)NC1=O,inactive
12,NC(CO)(CO)CO,inactive
13,CC(C)(C(=O)c1cccnc1)c1cccnc1,inactive
14,CCC(C(=O)OCCN(CC)CC)c1ccccc1 (configuration not stated),inactive
15,C[n+]1c2cc(N)ccc2cc2ccc(N)cc21 (tested in a mixture with another compound),3.29 µM (active)
16,CC(=O)OCC(=O)[C@@]12N=C(C)O[C@@H]1C[C@H]1[C@@H]3CCC4=CC(=O)C=C[C@]4(C)[C@H]3[C@@H](O)C[C@@]12C,2.33 µM (active)
17,O=C(CCCN1CCC(O)(c2ccc(Br)cc2)CC1)c1ccc(F)cc1,inactive
18,CC1(C)O[C@@H]2C[C@H]3[C@@H]4C[C@H](F)C5=CC(=O)CC[C@]5(C)[C@H]4[C@@H](O)C[C@]3(C)[C@]2(C(=O)CO)O1,inactive
19,CC1(C)O[C@@H]2C[C@H]3[C@@H]4CCC5=CC(=O)CC[C@]5(C)[C@@]4(F)[C@@H](O)C[C@]3(C)[C@]2(C(=O)CCl)O1,inactive
20,CC(=O)OCC(=O)[C@@]1(O)CC[C@H]2[C@@H]3CCC4=CC(=O)C=C[C@]4(C)[C@H]3[C@@H](O)C[C@@]21C,inactive
21,Oc1ccc(O)cc1,18.5 µM (active)
22,"Cc1c2oc3c(C)ccc(C(=O)N[C@@H]4C(=O)N[C@H](C(C)C)C(=O)N5CCC[C@H]5C(=O)N(C)CC(=O)N(C)[C@@H](C(C)C)C(=O)O[C@@H]4C)c3nc-2c(C(=O)N[C@@H]2C(=O)N[C@H](C(C)C)C(=O)N3CCC[C@H]3C(=O)N(C)CC(=O)N(C)[C@@H](C(C)C)C(=O)O[C@@H]2C)c(N)c1=O (I: T[dV]P[Sar][NMeV] / II: T[dV]P[Sar][NMeV]; ester I:1-I:C, II:1-II:C; linker I:N-II:N via Actinocin(9to1))",inactive
23,C[C@@H]1C[C@H]2[C@@H]3CCC4=CC(=O)C=C[C@]4(C)[C@@]3(F)[C@@H](O)C[C@]2(C)[C@H]1C(=O)CO,inactive
24,CC(=O)OCC(=O)[C@@]1(O)[C@H](C)C[C@H]2[C@@H]3CCC4=CC(=O)C=C[C@]4(C)[C@@]3(F)[C@@H](O)C[C@@]21C,20.8 µM (active)
25,CCCCC(CC)CN=C(N)NC(N)=NCCCCCCN=C(N)NC(N)=NCC(CC)CCCC (configuration not stated),5.22 µM (active)
26,C=C1C[C@H]2[C@@H]3C=C(C)C4=CC(=O)CC[C@]4(C)[C@H]3CC[C@]2(C)[C@@]1(OC(C)=O)C(C)=O,inactive
27,C[C@H]1C[C@H]2[C@@H]3CCC4=CC(=O)C=C[C@]4(C)[C@@]3(Cl)[C@@H](O)C[C@]2(C)[C@@]1(O)C(=O)CO,inactive
